These results are taken from PubChem BioAssay AID651744 (Broad Institute, 2012).

In all, about 5,600 compounds went through this assay and about 3,100 (55%) were called active. Roughly 3% stayed inconclusive and do not appear here. So high a share suggests a set chosen from earlier hits. The list is a sample of the results. A number with no mark means an inactive call.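 How the source made its calls: active means mean loss of cell viability signal at or above a set limit, and enough replicates individually reaching it; inconclusive means meets only the mean limit or only the replicate share; inactive means meets neither condition.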

This assay can be described thus: NIH/3T3 fibroblast cytotoxicity, confirmation, cytotoxicity control, cell-based, cherry-pick, single point, set 2 (AID 651744).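 Further: 0% = median of neutral control wells and 100% = median of positive control wells.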 The note with it: NIH/3T3 viability, CellTiter-Glo ATP luminescence, 90 h; at 24.9 µM; stronger effect = higher value.
As to `CC(C)C#Cc1ccc2c(c1)O[C@H](CN(C)Cc1ccccc1)[C@H](C)CN([C@@H](C)CO)S2(=O)=O`, the inhibition was 106% (active).

Consider `OC[C@@H]1[C@H](c2ccc(C#Cc3ccccc3)cc2)[C@@H]2CN(Cc3cncnc3)CCCCN12`, for which the inhibition was 104% (active).

On to `O=S(=O)(Cc1ccccc1)N1CCCCN2[C@@H](CO)[C@H](c3ccc(-c4cccnc4)cc3)[C@@H]2C1`, for which the inhibition was -12.4%.

Turning to `O=C(C[C@@H]1C[C@@H]2c3cc(NC(=O)c4ccc5c(c4)OCO5)ccc3O[C@@H]2[C@@H](CO)O1)NCc1ccc(Cl)cc1`, the inhibition is 14.5%.

`O=C(C1CCC1)N1CCCCN2[C@H](CO)[C@H](c3ccc(-c4cccc(F)c4)cc3)[C@@H]2C1`: the inhibition is 1.34%.

As for `Cc1ccc(-c2cnc3c(c2)C(=O)N([C@@H](C)CO)C[C@@H](C)[C@H](CN(C)Cc2ccccc2F)O3)cc1`, the inhibition was 92.5% (active).

Turning to `Cc1ccccc1-c1ccc([C@@H]2[C@H](CO)N3CCCCN(S(=O)(=O)c4ccc(F)cc4)C[C@@H]23)cc1`, the inhibition is 102% (active).

As for `CC(=O)N1[C@H](CNC(=O)C2CC2)[C@@H](c2ccc(-c3cccc(F)c3)cc2)[C@@H]1CO`, the inhibition was 13%.

For `COc1ccccc1-c1ccc2c(c1)O[C@H](CN(C)S(=O)(=O)c1ccc(C)cc1)[C@@H](C)CN([C@H](C)CO)S2(=O)=O`, the inhibition is 31.1% (active).

In the case of `O=C(Nc1ccc(Cl)cc1)N[C@@H]1CC[C@@H](CCNC(=O)c2ccccc2F)O[C@H]1CO`, the inhibition was 4.33%.

With `C[C@@H]1CN([C@H](C)CO)S(=O)(=O)c2ccc(C#CC3CCCC3)cc2O[C@@H]1CN(C)C(=O)Cc1ccncc1`, the inhibition was 85.1% (active).

Turning to `C[C@@H](O)C#Cc1ccc([C@@H]2[C@H](CO)N3CCCCN(S(=O)(=O)c4ccccc4)C[C@@H]23)cc1`, the inhibition is 3.32%.

On to `C[C@H]1CCCCO[C@@H](CN(C)C(=O)NC2CCCCC2)[C@@H](C)CN([C@@H](C)CO)C(=O)c2cc(NS(=O)(=O)c3ccc(Cl)cc3)ccc2O1`, for which the inhibition is 15.4%.

As to `C[C@@H]1CN([C@@H](C)CO)S(=O)(=O)c2ccc(/C=C/c3ccccc3)cc2O[C@H]1CN(C)Cc1ccccc1`, the inhibition was 72.5% (active).

`C[C@H](O)C#Cc1ccc([C@H]2[C@H]3CN(S(=O)(=O)Cc4ccccc4)CCCCN3[C@H]2CO)cc1`: the inhibition was 30.3% (active).

In the case of `C[C@@H]1CCCCO[C@H](CN(C)S(=O)(=O)c2ccc(Cl)cc2)[C@H](C)CN([C@@H](C)CO)C(=O)c2cc(NS(=O)(=O)c3cccs3)ccc2O1`, the inhibition is -8.7%.

As to `CC(C)CC#Cc1ccc2c(c1)O[C@H](CN(C)Cc1ccccc1F)[C@@H](C)CN([C@@H](C)CO)S2(=O)=O`, the inhibition is 105% (active).

For the compound `CN1C(=O)c2cc(NC(=O)c3cnccn3)ccc2OC[C@@H]2O[C@@H](CC(=O)N[C@H]3CCN(Cc4ccccc4)C3)CC[C@H]21`, the inhibition is -12.6%.

On to `C[C@H](CO)N1C[C@H](C)[C@@H](CN(C)S(=O)(=O)c2ccccc2F)Oc2ncc(C#Cc3ccccc3F)cc2C1=O`, for which the inhibition is 46.5% (active).

Consider `C[C@H](CO)N1C[C@H](C)[C@H](CN(C)C(=O)C2CCCCC2)Oc2ncc(C#Cc3cccc(F)c3)cc2C1=O`, for which the inhibition was 92.3% (active).

With `C[C@H]1CN([C@@H](C)CO)S(=O)(=O)c2ccc(C3=CCCC3)cc2O[C@@H]1CN(C)Cc1ccccc1`, the inhibition was 103% (active).

For the compound `O=C(c1cccc(F)c1)N1CC[C@@H]2[C@@H](CO)Nc3ccc(C#Cc4cccc(F)c4)cc3[C@@H]21`, the inhibition was 105% (active).

For `O=C(Nc1ccccc1)N1CCCCN2[C@H](CO)[C@@H](c3ccc(C#Cc4ccccn4)cc3)[C@H]2C1`, the inhibition was 9.74%.

In the case of `CC(C)CC#Cc1ccc2c(c1)O[C@H](CN(C)S(=O)(=O)c1cccc(F)c1)[C@@H](C)CN([C@@H](C)CO)S2(=O)=O`, the inhibition is 105% (active).

In the case of `N#C[C@@H]1[C@@H](c2ccccc2)[C@@H](CO)N1C(=O)Cc1ccccc1`, the inhibition was 17%.

On to `O=C(c1cnccn1)N1CC[C@@H]2[C@H](CO)Nc3ccc(-c4cccc(F)c4)cc3[C@@H]21`, for which the inhibition is 42.7% (active).

In the case of `O=C(NCC1CCCCC1)[C@H]1[C@H](CO)[C@H]2Cn3c(cccc3=O)[C@H]2N1C(=O)CC1CC1`, the inhibition was 2.76%.

As to `COc1cccc(S(=O)(=O)Nc2ccc3c(c2)[C@H]2C[C@H](CC(=O)NCc4ccc(Cl)cc4)O[C@H](CO)[C@H]2O3)c1`, the inhibition is 4.86%.

In the case of `O=C(C[C@H]1CC[C@@H]2[C@H](COC[C@H](O)CN2Cc2ccc(Oc3ccccc3)cc2)O1)N1CCN(c2ccccc2)CC1`, the inhibition was 104% (active).

Consider `C[C@@H]1CN([C@H](C)CO)C(=O)c2cc(C#Cc3ccccn3)cnc2O[C@H]1CN(C)Cc1ccccc1`, for which the inhibition is -11.5%.

With `C[C@@H]1CN([C@H](C)CO)C(=O)c2cc(NS(C)(=O)=O)ccc2O[C@@H](C)CCCCO[C@H]1CN(C)S(=O)(=O)c1cn(C)cn1`, the inhibition was -25.6%.

For `C[C@H](CO)N1C[C@H](C)[C@H](CN(C)S(=O)(=O)c2cccc(F)c2)Oc2ncc(/C=C/c3ccccc3)cc2C1=O`, the inhibition is 76% (active).

As for `C[C@H](CO)N1C[C@H](C)[C@H](CN(C)Cc2ccc(C(F)(F)F)cc2)OCCCC[C@H](C)Oc2ccc(NS(=O)(=O)c3ccc(Cl)cc3)cc2C1=O`, the inhibition is 105% (active).

As for `CCCNC(=O)N1[C@@H]2c3cccc(=O)n3C[C@H]1[C@H](CO)[C@H]2C(=O)NCC(F)(F)F`, the inhibition is -10.7%.

`O=C(CN1CCOCC1)N1CCCCN2[C@@H](CO)[C@H](c3ccc(/C=C/c4ccccc4)cc3)[C@@H]2C1`: the inhibition was 92.5% (active).

In the case of `COc1ccccc1C#Cc1ccc([C@H]2[C@H](CO)N3CCCCN(C(=O)C4CCC4)C[C@@H]23)cc1`, the inhibition is 105% (active).

Turning to `CCC(=O)N1CCCCN2[C@H](C1)[C@@H](c1ccc(-c3ccc(F)cc3)cc1)[C@@H]2CO`, the inhibition was 48.8% (active).

Take `C[C@@H]1CCCCO[C@H](CN(C)Cc2ccc(C(F)(F)F)cc2)[C@H](C)CN([C@H](C)CO)C(=O)c2cc(NC(=O)Nc3ccc(F)cc3)ccc2O1`: the inhibition was -19.7%.

In the case of `C[C@@H]1CN([C@@H](C)CO)S(=O)(=O)c2ccc(C#Cc3ccccc3)cc2O[C@@H]1CN(C)C(=O)Nc1ccccc1`, the inhibition is 49.1% (active).
